# Source: the supplement of paper PMC9694430
# Columns and labels:
# Experiment in all cases: thermal shift delta Tm vs DMSO control; higher = stronger stabilization (binding)
# Conditions in all cases: 12.5 µM; protein concentration 2 µM
# [1] = test system: LOC_OS01G57100-cb003
# Procedure, shortened: (§1)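 Heating from 25°C to 95°C at 0.05°C/s, fluorescence was recorded for 19.5 μl wells of 2 μM E. coli-expressed, purified rice kinase domain in 100 mM potassium phosphate pH 7.5, 150 mM NaCl, 10% glycerol and 5 × SYPRO Orange with compound in DMSO. Boltzmann fits gave melting temperatures for this differential scanning fluorimetry assay. The shift reported is the mean of three replicates against the DMSO-only protein.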
# [2] = test system: LOC_OS01G60330-cb001
# Procedure, shortened: as §1
# [3] = test system: LOC_OS01G60700-cb002
# Procedure, shortened: as §1
# [4] = test system: LOC_OS01G63280-cb003
# Procedure, shortened: as §1
# [5] = test system: LOC_OS01G67340-cb003
# Procedure, shortened: as §1
# [6] = test system: LOC_OS01G70970-cb002
# Procedure, shortened: as §1
# [7] = test system: LOC_OS02G07810-cb001
# Procedure, shortened: as §1
# [8] = test system: LOC_OS02G08530-cb003
# Procedure, shortened: as §1
# [9] = test system: LOC_OS02G14120-cb001
# Procedure, shortened: as §1
# [10] = test system: LOC_OS02G17970-cb001
# Procedure, shortened: as §1
# [11] = test system: LOC_OS02G45750-cb003
# Procedure, shortened: as §1
# [12] = test system: LOC_OS02G54510-cb004
# Procedure, shortened: as §1
# [13] = test system: LOC_OS03G04050-cb001
# Procedure, shortened: as §1
# [14] = test system: LOC_OS03G12390-cb001
# Procedure, shortened: as §1
# [15] = test system: LOC_OS03G27990-cb004
# Procedure, shortened: as §1
# [16] = test system: LOC_OS03G50450-cb001
# Procedure, shortened: as §1
# [17] = test system: LOC_OS03G50810-cb003
# Procedure, shortened: as §1
# [18] = test system: LOC_OS04G35114-cb001
# Procedure, shortened: as §1
# [19] = test system: T1, LOC_OS04G38480-cb003
# T1 sequence (whole entry): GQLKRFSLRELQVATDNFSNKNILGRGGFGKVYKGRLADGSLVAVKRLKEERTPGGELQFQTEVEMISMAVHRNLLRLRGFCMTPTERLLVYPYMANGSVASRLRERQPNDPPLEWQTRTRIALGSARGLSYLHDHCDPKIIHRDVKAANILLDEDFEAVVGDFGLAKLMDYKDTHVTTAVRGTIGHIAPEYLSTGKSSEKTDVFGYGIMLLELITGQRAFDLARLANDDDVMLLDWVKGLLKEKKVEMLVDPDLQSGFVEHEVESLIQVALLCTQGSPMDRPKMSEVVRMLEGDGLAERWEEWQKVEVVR
# Procedure, shortened: as §1
# [20] = test system: T2, LOC_OS04G41100-cb001
# T2 sequence (whole entry): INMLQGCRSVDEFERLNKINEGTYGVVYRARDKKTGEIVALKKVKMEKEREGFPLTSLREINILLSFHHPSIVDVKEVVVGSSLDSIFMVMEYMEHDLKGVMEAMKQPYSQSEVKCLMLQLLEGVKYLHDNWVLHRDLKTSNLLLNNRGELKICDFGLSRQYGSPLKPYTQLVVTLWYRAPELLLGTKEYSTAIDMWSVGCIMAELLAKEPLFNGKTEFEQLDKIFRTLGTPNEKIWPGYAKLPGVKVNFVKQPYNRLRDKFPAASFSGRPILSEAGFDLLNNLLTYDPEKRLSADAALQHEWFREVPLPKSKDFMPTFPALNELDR
# Procedure, shortened: as §1
# 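Further: purified Escherichia coli-expressed rice kinase domain construct.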
SMILES,thermal shift delta Tm [1] [°C],thermal shift delta Tm [2] [°C],thermal shift delta Tm [3] [°C],thermal shift delta Tm [4] [°C],thermal shift delta Tm [5] [°C],thermal shift delta Tm [6] [°C],thermal shift delta Tm [7] [°C],thermal shift delta Tm [8] [°C],thermal shift delta Tm [9] [°C],thermal shift delta Tm [10] [°C],thermal shift delta Tm [11] [°C],thermal shift delta Tm [12] [°C],thermal shift delta Tm [13] [°C],thermal shift delta Tm [14] [°C],thermal shift delta Tm [15] [°C],thermal shift delta Tm [16] [°C],thermal shift delta Tm [17] [°C],thermal shift delta Tm [18] [°C],thermal shift delta Tm [19] [°C],thermal shift delta Tm [20] [°C]
O=C1c2ccc(Nc3ccc(F)cc3F)cc2CCc2ccc(OC[C@H](O)CO)cc21 [Skepinone-L],1.15,1.18,0.79,0.21,0.84,0.42,-0.07,0.85,0.72,0.17,0.45,-0.21,-0.01,-0.61,0.11,0.06,-0.16,1.82,1.25,0.53
Cc1cc2c(F)c(Oc3ncnn4cc(OC[C@@H](C)O)c(C)c34)ccc2[nH]1,0.81,1.36,0.76,1.5,-0.11,0.52,0.7,1.17,1.77,0.7,1.84,-0.24,0.46,-0.04,1.01,0.21,0.22,5.26,1.05,0.62
COc1ccc(/C=C/C(=O)C2(C(=O)/C=C/c3ccc(OC)c(OC)c3)CCCCC2)cc1OC,2.18,0.27,0.41,0.1,0.3,0.31,0.4,1.47,0.46,0.38,1.45,0.31,0.85,-0.65,0.61,0.8,-0.01,0.96,0.14,0.5
Cc1ccc(NC(=O)c2ccc(CN3CC[C@H](N(C)C)C3)c(C(F)(F)F)c2)cc1Nc1nccc(-c2cncnc2)n1 [Bafetinib (INNO-406)],1.86,0.46,1.32,0.68,0.51,0.51,0.39,1.13,0.81,0.5,0.37,3.32,0.29,0.16,0.43,0.25,0.34,0.18,0.66,0.35
COc1cccc2cc(-c3nc([C@H]4CC[C@H](C(=O)O)CC4)n4ncnc(N)c34)[nH]c12,2.68,0.91,0.9,1.4,1.05,0.4,1.58,1.17,0.19,0.71,0.26,0.38,0.31,0.34,0.03,0.32,0.58,3.43,0.98,0.32
CS(=O)(=O)N1CCc2c(-c3cnc(N)nc3)nc(N3CCOCC3)nc21,1.64,1.56,0.95,0.4,1.13,0.73,1.06,1.51,1.15,0.81,1.16,0.52,0.13,0.72,0.23,0.77,0.53,0.89,1.31,0.14
